Test results taken from PMC4336329 (PLoS ONE, 2015).
Screen size: about 310,000 compounds; about 2,200 (0.71%) showed an effect of 50% or more. Effects have a minus sign here. The list comes from a sample in which strong results are over-represented; it also holds similar structures and randomly drawn compounds.

Biological target: human ether-à-go-go-related gene (hERG) potassium channel (human, UniProt Q12809)
Experiment: primary screen, population patch clamp on CHO cells stably expressing hERG; higher = less effect of the substance

human ether-à-go-go-related gene (hERG) potassium channel, sequence (Q12809 whole entry, looked up): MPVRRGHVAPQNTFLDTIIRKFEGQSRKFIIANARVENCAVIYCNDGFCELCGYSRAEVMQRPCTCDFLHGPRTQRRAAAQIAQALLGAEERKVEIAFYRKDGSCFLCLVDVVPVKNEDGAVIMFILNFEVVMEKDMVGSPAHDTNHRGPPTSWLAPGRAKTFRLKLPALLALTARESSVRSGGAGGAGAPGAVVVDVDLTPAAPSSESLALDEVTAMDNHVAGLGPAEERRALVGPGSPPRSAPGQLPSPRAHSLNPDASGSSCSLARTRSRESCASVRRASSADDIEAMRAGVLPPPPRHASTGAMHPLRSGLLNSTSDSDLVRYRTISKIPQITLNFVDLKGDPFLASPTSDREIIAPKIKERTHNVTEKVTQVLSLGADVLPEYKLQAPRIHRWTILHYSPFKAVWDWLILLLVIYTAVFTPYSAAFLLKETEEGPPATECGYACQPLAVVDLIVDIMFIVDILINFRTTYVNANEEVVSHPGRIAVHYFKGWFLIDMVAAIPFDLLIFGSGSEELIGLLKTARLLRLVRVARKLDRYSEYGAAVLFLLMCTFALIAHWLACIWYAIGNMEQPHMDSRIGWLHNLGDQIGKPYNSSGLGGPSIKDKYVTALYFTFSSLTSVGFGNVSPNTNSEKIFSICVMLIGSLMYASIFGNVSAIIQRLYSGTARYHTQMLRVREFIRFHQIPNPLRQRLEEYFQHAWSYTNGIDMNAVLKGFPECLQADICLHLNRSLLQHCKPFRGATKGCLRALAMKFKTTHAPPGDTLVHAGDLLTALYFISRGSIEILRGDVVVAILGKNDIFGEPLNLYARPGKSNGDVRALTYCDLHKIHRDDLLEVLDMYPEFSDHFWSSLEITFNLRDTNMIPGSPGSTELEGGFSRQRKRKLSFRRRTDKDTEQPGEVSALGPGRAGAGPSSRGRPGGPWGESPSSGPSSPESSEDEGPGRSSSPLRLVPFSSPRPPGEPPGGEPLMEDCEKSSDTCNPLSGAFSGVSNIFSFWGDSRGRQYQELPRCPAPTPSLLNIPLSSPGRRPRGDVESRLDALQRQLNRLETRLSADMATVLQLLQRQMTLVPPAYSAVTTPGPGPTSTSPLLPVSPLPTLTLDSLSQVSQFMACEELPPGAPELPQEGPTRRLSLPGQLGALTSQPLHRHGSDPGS

Structure (SMILES) | hERG current change (%, negative = inhibition) at 1uM [%]
O=C(Nc1cccc(-c2cccc(F)c2)c1)C1CCN(C2CCC2)CC1 | -26.1
CCOc1ccc(NC(=S)NCCCN2CCN(c3ccc(OC)cc3)CC2)cc1 | -29.3
O=C(COc1ccccc1)N1CCN(C(=O)c2ccc([N+](=O)[O-])cc2)CC1 | -19
O=C(CNC(=O)/C(=C\c1ccccc1)NC(=O)c1ccc(Br)cc1)OCc1ccccc1 | -68.1
O=c1[nH]nc(Cc2ccc(-c3cccc(Cl)c3)o2)c2ccccc12 | 6.53
CCCNC(=O)CS(=O)(=O)Cc1nc(-c2cccc(OC)c2)oc1C | -284
O=C1CCN(CCc2ccccc2)CCN1[C@H](COc1ccccc1)Cc1ccccc1 | -60.4
Cc1cc(-n2cccn2)ccc1CN1CCN(CC(C)C)C(CCO)C1 (stereo not drawn) | 0.354
O=C(NC1CCN(Cc2ccccc2)CC1)C1CCN(S(=O)(=O)c2ccc(Cl)cc2)CC1 | -16.9
CCOc1ccc2[nH]c3nc(SCC(=O)OC(C)C)nnc3c2c1 | 14.6
Cc1cc2cc3c(cc2nc1SCC(=O)N1c2ccccc2CC1C)OCO3 (stereo not drawn) | 5.76
O=C(CN1CCN(C(C(=O)Nc2ccc(Cl)cc2C(F)(F)F)c2ccccc2)CC1)NC1CC1 (stereo not drawn) | -50.1
CCOc1ccccc1NC(=O)CSc1nnc(Cc2cccn2C)n1-c1ccc(F)cc1 | -8.2
CCN1CCN(c2ccc(S(=O)(=O)N3CCCCC3)cc2NC(=O)c2ccc(F)cc2)CC1 | -16.7
CCOC(=O)C(=O)NC(C)CCc1ccccc1 (stereo not drawn) | 9.43
N#CCC(=O)Nc1nc(-c2ccc3c(c2)OCCO3)cs1 | 8.5
O=C(c1ccc(F)cc1)C1CCN(Cc2cn[nH]c2-c2ccccc2)CC1 | -84.2
COc1cc2ccccc2cc1C(=O)N1CC(C)CC(C)C1 (stereo not drawn) | -3.89
O=C(CSc1nc2ccccc2c(=O)n1CCCN1CCOCC1)N1CCN(c2ccccc2)CC1 | -6.61
Br.N=c1n(CCN2CCCCC2)c2ccccc2n1CC(=O)c1ccc(Cl)c(Cl)c1 | -14.7
CCOC(=O)c1cnc(N2CCN(C(=O)OCC)CC2)[nH]c1=O | 13.9
COc1cccc(-c2c(-c3cc(OC)cc(OC)c3)n(C)c3ccc(-c4ccc5[nH]ccc5c4)cc23)c1 | 11.8
C/C(=N/OCO/N=C(\C)c1ccc(F)cc1F)c1ccc(F)cc1F | 21.9

Structure (SMILES) | hERG current change (%, negative = inhibition) at 1uM [%]
O=C(/C=C/c1ccc(S(=O)(=O)NCc2ccco2)cc1)N1CCN(c2ccccc2)CC1 | 5.15
CC(C)(C)c1ccc(C(=O)N2CCN(CCNC(=O)C(=O)NCc3ccccc3)CC2)cc1 | -8.22
COc1cccc(NC(=O)CN2CCN(CC(=O)Nc3ccc(F)cc3)CC2)c1 | -90.6
COc1ccc(C(=O)C2CCCN(Cc3ccc(C)s3)C2)cc1OC (stereo not drawn) | -32.5
CC(=O)Nc1ccc(N/C(N)=N/c2nc(C)cc(C)n2)cc1 | 8.5
Cc1onc(-c2c(Cl)cccc2Cl)c1C(=O)Nc1ccc(Cl)cn1 | 11.3
COc1cccc(CN2C(=O)[C@H]3Cc4c([nH]c5ccccc45)C(C)(C)N3C2=O)c1 | 15.2
O=C(C/C(=N\NC(=O)c1ccccc1Br)C(F)(F)F)c1cccs1 | 3.65
CCOC(=O)C1(Cc2ccc(Cl)cc2)CCN(C(=O)C2=NNC(=O)CC2)CC1 | -61.2
Cc1cccc(S(=O)(=O)Nc2ccc(-c3ccc4nncn4n3)cc2)c1 | -85.6
O=C(Nc1ccc2oc(-c3ccccc3F)nc2c1)c1ccc2c(c1)OCCO2 | 3.14
CCOc1ccc(N2C(=O)CC(N3CCc4ccccc43)C2=O)cc1 (stereo not drawn) | 5.06
CCOC(=O)N1CCC(NC(=O)C2CCCN(Cc3nc(-c4ccc(CC)cc4)oc3C)C2)CC1 (stereo not drawn) | -39.3
O=C(NCc1ccccc1)c1onc(CSc2ccc(F)cc2)c1C(=O)NCc1ccccc1 | 5.63
Cc1cccn2c(=O)c3cc(C(=O)NC4CCCC4)n(C)c3nc12 | 9.12
CCN(CC)CCCNC(CC(=O)Nc1cccc([N+](=O)[O-])c1)C(=O)O (stereo not drawn) | 3.62
CCOC(=O)c1cc2c(=O)n3ccccc3nc2n(Cc2ccccc2)c1=N | -68.9
N#Cc1cccc(NC(=O)c2ccc(S(=O)(=O)N3CCOCC3)cc2)c1 | 0.709
CCC(=O)NC(=S)Nc1ccc(NC(=O)COc2ccccc2)cc1 | 19.7
O=[N+]([O-])c1ccc(N2CCCCC2)cn1 | 13.9
COc1ccc(/C=C(/NC(=O)c2ccccc2)C(=O)N2CCCC2)cc1OC | 14.3
Brc1cc2c(cc1Br)OCCOCCOCCO2 | 5.78
